Reference: PubChem BioAssay
Active and inactive are the calls of the source. The rule behind the calls is not given here.

Each compound was assayed against Pantothenate synthetase (Mycobacterium tuberculosis (strain ATCC 25618 / H37Rv)) (UniProt P9WIL5) (assay: Coupled enzyme confirmation of inhibitors against recombinant Mtb PanC (AID 375;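 note: 0% = full reaction with vehicle and 100% = no enzyme background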)). Conditions: coupled enzyme assay; at 10 µM, hits give high values.
Chain of Pantothenate synthetase (Mycobacterium tuberculosis (strain ATCC 25618 / H37Rv)) (P9WIL5 whole entry, looked up): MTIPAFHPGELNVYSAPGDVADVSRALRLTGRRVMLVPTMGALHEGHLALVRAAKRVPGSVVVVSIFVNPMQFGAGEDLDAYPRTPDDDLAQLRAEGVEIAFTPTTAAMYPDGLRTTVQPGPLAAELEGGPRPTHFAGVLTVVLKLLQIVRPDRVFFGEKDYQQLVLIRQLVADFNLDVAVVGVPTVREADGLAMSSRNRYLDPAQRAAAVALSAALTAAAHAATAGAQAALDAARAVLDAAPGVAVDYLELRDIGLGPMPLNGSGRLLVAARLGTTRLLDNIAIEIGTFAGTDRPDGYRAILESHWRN

**Q.** How did the inhibition turn out when `O=C(COc1ccc(S(=O)(=O)NC2CCCCC2)cc1Cl)NCC1CCCO1` (stereo not given) was run?
**A.** 0% (inactive)

**Q.** Which inhibition does the source give for `Cc1ccc(S(=O)(=O)N(C)c2ccc(OCC(=O)OCc3c(C)noc3C)cc2)cc1` here?
**A.** 0% (inactive)

**Q.** Which inhibition does the source give for `O=c1oc2ccccc2c2c1ncn2-c1ccccc1` here?
**A.** 0% (inactive)

**Q.** For `Cc1nc(SCC(=O)NCc2ccco2)c2c(C)c(C)sc2n1`, which inhibition is on record?
**A.** 5% (inactive)

**Q.** How did the inhibition turn out when `CC1Cc2nc(SCC(N)=O)n(Cc3ccccc3)c(=O)c2S1` (stereo not given) was run?
**A.** 0% (inactive)

**Q.** With `O=C(NCc1ccccn1)Nc1ccc2c(c1)OCO2` as the compound, how does the inhibition read?
**A.** 4% (inactive)

**Q.** How did the inhibition turn out when `O=C(CSc1ccccc1C(=O)NCCCN1CCCC1=O)NCc1ccco1` was run?
**A.** 5% (inactive)

**Q.** Which inhibition does the source give for `O=C(NCCCCNC(=O)c1cccnc1)c1cccnc1` here?
**A.** 0% (inactive)

**Q.** How did the inhibition turn out when `NS(=O)(=O)c1ccc(NC(=O)CSc2nnc(Cc3cccs3)n2-c2ccccc2)cc1` was run?
**A.** 1% (inactive)

**Q.** How did the inhibition turn out when `Cc1cccc(NC(=O)CSc2nnc(-c3ccccc3C)o2)c1` was run?
**A.** 0% (inactive)

**Q.** Which inhibition does the source give for `CC1CCc2nn(CC(=O)NCCN3CCOCC3)cc2C1` (stereo not given) here?
**A.** 0% (inactive)

**Q.** How did the inhibition turn out when `Cc1cc2ncn(C(=O)c3c(-c4ccccc4)noc3C)c2cc1C` was run?
**A.** 5% (inactive)

**Q.** With `CC(C)Oc1ccc(-c2nn(-c3ccccc3)cc2/C=c2\sc3ncnn3c2=O)cc1` as the compound, how does the inhibition read?
**A.** 0% (inactive)

**Q.** With `COc1ccc(-n2ncc3c(NCc4ccc5c(c4)OCO5)ncnc32)cc1` as the compound, how does the inhibition read?
**A.** 0% (inactive)

**Q.** Which inhibition does the source give for `Cc1ccc(CC23CN4CCN(CC(C4)C2O)C3)c(C)c1` (stereo not given) here?
**A.** 1% (inactive)

**Q.** For `CCCCn1c(NCc2ccccc2O)nc2ccccc21`, which inhibition is on record?
**A.** 0% (inactive)

**Q.** With `O=c1[nH]c(SCc2cc(=O)n3ccccc3n2)nc2c1CCC2` as the compound, how does the inhibition read?
**A.** 4% (inactive)

**Q.** For `C=CCSc1nc2c(c(=O)[nH]c(=O)n2C)n1C(C)C`, which inhibition is on record?
**A.** 0% (inactive)

**Q.** For `Cc1ccc(-c2nn3c(C)nnc3s2)cc1N`, which inhibition is on record?
**A.** 0% (inactive)

**Q.** Which inhibition does the source give for `COC(=O)c1[nH]c2ccc(C)cc2c1NC(=O)CN1CCC(C)CC1` here?
**A.** 0% (inactive)

**Q.** How did the inhibition turn out when `COC(=O)c1ccc(COc2ncnc3c(Cl)cc(Cl)cc23)o1` was run?
**A.** 0% (inactive)

**Q.** For `COc1cc2c3c(c1)/C(=C1/SC(NC(C)=O)=NC1=O)C(=O)N3C(C)(C)C=C2C`, which inhibition is on record?
**A.** 0% (inactive)

**Q.** Which inhibition does the source give for `C/C(=N\O)C(=O)NCc1ccccn1` here?
**A.** 4% (inactive)

**Q.** Which inhibition does the source give for `CN1CCN(C(=O)CN(Cc2ccc(Cl)cc2)S(C)(=O)=O)CC1` here?
**A.** 4% (inactive)

**Q.** How did the inhibition turn out when `O=C(CSc1ncnc2ccccc12)N1CCN(c2ccccc2)CC1` was run?
**A.** 0% (inactive)

**Q.** How did the inhibition turn out when `CC(=O)N1CCc2cc(S(=O)(=O)NCCC(=O)Nc3cc(C)cc(C)c3)ccc21` was run?
**A.** 2% (inactive)

**Q.** How did the inhibition turn out when `CCc1c(C)c2ccc(OCC(=O)OC)cc2oc1=O` was run?
**A.** 0% (inactive)

**Q.** Which inhibition does the source give for `Nc1nc2n(n1)C(c1cccc(Cl)c1)CC(c1ccc(F)cc1)N2` (stereo not given) here?
**A.** 0% (inactive)

**Q.** How did the inhibition turn out when `CCCCCc1c(C)nc(SCC(=O)O)[nH]c1=O` was run?
**A.** 0% (inactive)

**Q.** With `Cc1cc(C)cc(Nc2ncc3c(n2)CC(c2ccco2)CC3=O)c1` (stereo not given) as the compound, how does the inhibition read?
**A.** 3% (inactive)

**Q.** `CC(C)Cn1c(N)c(C(=O)NCCN2CCOCC2)c2nc3ccccc3nc21` was tested. Which inhibition did it give?
**A.** 0% (inactive)

**Q.** Which inhibition does the source give for `O=c1c2c3c(sc2nc2sc(C4CC4)nn12)CCCC3` here?
**A.** 0% (inactive)

**Q.** Which inhibition does the source give for `COC(=O)c1ccccc1NC(=O)C1CC=CCC1C(=O)O` (stereo not given) here?
**A.** 0% (inactive)

**Q.** With `Cc1ccccc1CN1CCN(CC(=O)NCc2ccccc2)C1=O` as the compound, how does the inhibition read?
**A.** 2% (inactive)

**Q.** With `O=C(CN(Cc1ccco1)C(=O)CNS(=O)(=O)c1ccc(F)cc1)NCCc1ccccc1` as the compound, how does the inhibition read?
**A.** 3% (inactive)

**Q.** With `O=C(CSc1nc2ccccc2c(=O)n1Cc1ccco1)NCc1ccccc1` as the compound, how does the inhibition read?
**A.** 2% (inactive)

**Q.** `O=C(Nc1ccc(CN2CCOCC2)cc1)c1cc2ccccn2n1` was tested. Which inhibition did it give?
**A.** 0% (inactive)

**Q.** How did the inhibition turn out when `CC(C)c1nnc(NC(=O)c2cnccn2)s1` was run?
**A.** 0% (inactive)

**Q.** For `CN1CCN(c2nc(-c3ccncc3)nc3ccccc23)CC1`, which inhibition is on record?
**A.** 0% (inactive)

**Q.** How did the inhibition turn out when `Nc1nonc1-n1nnc(C(=O)c2ccccc2)c1-c1ccccc1` was run?
**A.** 0% (inactive)
